Our source for the NF-kB reporter, IRF reporter and viability score values is the supplement of paper PMC10646978.

± gives the standard deviation.

Common to all, as to settings: modulator concentration 10 µM
In assay [1] the test system is RAW-Dual (murine macrophage reporter line). The assay is described as follows: NF-kB reporter (SEAP) activity fold change vs agonist alone; higher = enhanced NF-kB activity. In short, it runs like this: (§1)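 RAW-Dual murine macrophage reporter cells were seeded at 50 000 per well in 384-well plates and pre-incubated 1 hour at 37 °C with compound pin-transferred to 10 μM final. After 1 hour, a PRR agonist was added and cells incubated overnight. Supernatant NF-κB (SEAP, QUANTI-Blue, 620 nm absorbance) and IRF (Lucia luciferase, QUANTI-Luc, luminescence) signals were divided by the mean agonist-only control on the same plate to give fold change. Two replicate plates were averaged, with errors by propagation.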

The test system is the same in assay [2]. Description: IRF reporter (Lucia luciferase) activity fold change vs agonist alone; higher = enhanced IRF activity. The procedure, abridged: as §1
Assay [3] has the same test system. Description: viability score (confluency relative to resting cells, overnight) (fraction); higher = more viable, active = viable (0.7 or more). The procedure, abridged: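 Overnight exposure to 10 μM final compound was carried out on RAW-Dual macrophages in 384-well plates. IncuCyte software generated two confluency masks over all wells imaged with IncuCyte. The viability score gives confluency in relation to resting cells. A compound met the cutoff if each mask exceeded 70% of resting cells.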

Setting [4] is: agonist: CpG ODN 1826 0.5 ug/mL.

`COC(=O)C1=C(C)NC(C)=C(C(=O)OC(C)(C)CN(C)CCC(c2ccccc2)c2ccccc2)C1c1cccc([N+](=O)[O-])c1.Cl` (stereo unspecified): the NF-kB reporter in assay [1] (setting [4]) worked out at 0.167 ± 0.023; in assay [1] (agonist: LPS 0.1 ug/mL), 0.807 ± 0.17; in assay [1] (agonist: MPLA […]), 1.98 ± 1. In addition, the IRF reporter in assay [2] (agonist: 3'3'-cGAMP 10 ug/mL) amounted to 0.132 ± 0.0065; in assay [2] (agonist: LPS 0.1 ug/mL), 1.69 ± 0.37; in assay [2] (agonist: MPLA […]), 2.85 ± 0.23. For the same compound, in assay [3], the viability score was 0.96 (active).
As for `CN(Cc1cnc2nc(N)nc(N)c2n1)c1ccc(C(=O)N[C@@H](CCC(=O)O)C(=O)O)cc1`, the NF-kB reporter is 0.668 ± 0.16 in assay [1] (setting [4]), 0.862 ± 0.28 in assay [1] (agonist: LPS 0.1 ug/mL) and 0.764 ± 0.045 in assay [1] (agonist: MPLA […]). For the same compound, the figures for the IRF reporter in assay [2] (agonist: 3'3'-cGAMP 10 ug/mL), in assay [2] (agonist: LPS 0.1 ug/mL) and in assay [2] (agonist: MPLA […]) were 0.612 ± 0.049, 1.02 ± 0.35 and 0.993 ± 0.16, respectively. Also, in assay [3], the viability score was 0.574 (inactive).
Regarding `COC(=O)C1=C(C)NC(C)=C(C(=O)OC)C1c1ccccc1[N+](=O)[O-]`, the NF-kB reporter came out at 1.27 ± 0.1 in assay [1] (setting [4]), 1.33 ± 0.073 in assay [1] (agonist: LPS 0.1 ug/mL) and 1.82 ± 0.17 in assay [1] (agonist: MPLA […]). Also, the results for the IRF reporter in assay [2] (agonist: 3'3'-cGAMP 10 ug/mL), in assay [2] (agonist: LPS 0.1 ug/mL) and in assay [2] (agonist: MPLA […]) were 0.374 ± 0.017, 0.585 ± 0.035 and 0.414 ± 0.038, respectively. For the same compound, the viability score in assay [3] is 0.907 (active).
With `Cc1ccc(C(=O)NC(=Cc2cccc3ccccc23)C(=O)N2CCCC2)cc1`, the NF-kB reporter in assay [1] (setting [4]) was found to be 0.957 ± 0.075; in assay [1] (agonist: LPS 0.1 ug/mL) it was 1.03 ± 0.067; in assay [1] (agonist: MPLA […]) it was 0.974 ± 0.086. The IRF reporter is 0.966 ± 0.042 in assay [2] (agonist: 3'3'-cGAMP 10 ug/mL), 1.31 ± 0.23 in assay [2] (agonist: LPS 0.1 ug/mL) and 1.15 ± 0.22 in assay [2] (agonist: MPLA […]). In addition, in assay [3], the viability score was 1.01 (active).
Regarding `COc1ccc(-c2nc3c4cnn(-c5ccc(C)cc5C)c4ncn3n2)c(O)c1`, the values for the NF-kB reporter in assay [1] (setting [4]), in assay [1] (agonist: LPS 0.1 ug/mL) and in assay [1] (agonist: MPLA […]) were 1.03 ± 0.058, 1.1 ± 0.086 and 0.991 ± 0.11, respectively. Also, the IRF reporter stood at 1.05 ± 0.059 in assay [2] (agonist: 3'3'-cGAMP 10 ug/mL), 1.25 ± 0.14 in assay [2] (agonist: LPS 0.1 ug/mL) and 1.09 ± 0.27 in assay [2] (agonist: MPLA […]). Further, the viability score in assay [3] was 1 (active).
With `Cc1ccc(-n2ncc3c(SCC(=O)NC(C)(C)C)ncnc32)c(C)c1`, the NF-kB reporter in assay [1] (setting [4]) was 1.01 ± 0.082; in assay [1] (agonist: LPS 0.1 ug/mL) it was 1.16 ± 0.1; in assay [1] (agonist: MPLA […]), 1.05 ± 0.047. Also, the results for the IRF reporter in assay [2] (agonist: 3'3'-cGAMP 10 ug/mL), in assay [2] (agonist: LPS 0.1 ug/mL) and in assay [2] (agonist: MPLA […]) were 0.644 ± 0.026, 0.95 ± 0.048 and 1.22 ± 0.18, respectively. Further, in assay [3], the viability score was 0.996 (active).
Consider `c1cn2cc(-c3ccc4cn[nH]c4c3)nc(Nc3ccc(N4CCOCC4)cc3)c2n1`, for which the NF-kB reporter in assay [1] (setting [4]) was determined as 0.99 ± 0.24; in assay [1] (agonist: LPS 0.1 ug/mL), 0.759 ± 0.06; in assay [1] (agonist: MPLA […]) it was 1.25 ± 0.12. The IRF reporter stood at 0.24 ± 0.015 in assay [2] (agonist: 3'3'-cGAMP 10 ug/mL), 0.897 ± 0.12 in assay [2] (agonist: LPS 0.1 ug/mL) and 1.1 ± 0.26 in assay [2] (agonist: MPLA […]). Moreover, in assay [3], the viability score is 0.978 (active).
As to `Cl.OC(CC#CCN1CCCC1)(c1ccccc1)c1ccccc1`, the results for the NF-kB reporter in assay [1] (setting [4]), in assay [1] (agonist: LPS 0.1 ug/mL) and in assay [1] (agonist: MPLA […]) were 0.726 ± 0.13, 1.08 ± 0.086 and 0.967 ± 0.074, respectively. For the same compound, the IRF reporter in assay [2] (agonist: 3'3'-cGAMP 10 ug/mL) worked out at 0.748 ± 0.019; in assay [2] (agonist: LPS 0.1 ug/mL), 1.28 ± 0.15; in assay [2] (agonist: MPLA […]) it was 1.42 ± 0.17. The viability score in assay [3] is 0.597 (inactive).
`Cc1c(C(=O)NN2CCCCC2)nn(-c2ccc(Cl)cc2Cl)c1-c1ccc(Cl)cc1`: the NF-kB reporter is 0.799 ± 0.037 in assay [1] (setting [4]), 1.25 ± 0.11 in assay [1] (agonist: LPS 0.1 ug/mL) and 0.981 ± 0.075 in assay [1] (agonist: MPLA […]). The IRF reporter in assay [2] (agonist: 3'3'-cGAMP 10 ug/mL) came out at 0.282 ± 0.015; in assay [2] (agonist: LPS 0.1 ug/mL), 0.618 ± 0.13; in assay [2] (agonist: MPLA […]), 0.752 ± 0.17. Further, the viability score in assay [3] is 1 (active).
For `C=CCNC(N)=S`, the NF-kB reporter was found to be 1.37 ± 0.2 in assay [1] (setting [4]), 1 ± 0.32 in assay [1] (agonist: LPS 0.1 ug/mL) and 0.931 ± 0.077 in assay [1] (agonist: MPLA […]). Besides, the IRF reporter turned out to be 0.898 ± 0.027 in assay [2] (agonist: 3'3'-cGAMP 10 ug/mL), 1.06 ± 0.4 in assay [2] (agonist: LPS 0.1 ug/mL) and 0.986 ± 0.17 in assay [2] (agonist: MPLA […]). The viability score in assay [3] is 1.01 (active).
For the compound `CCC(=O)Nc1ccc(NC(=O)c2ccco2)c(OC)c1`, the NF-kB reporter in assay [1] (setting [4]) amounted to 0.828 ± 0.065; in assay [1] (agonist: LPS 0.1 ug/mL), 0.831 ± 0.11; in assay [1] (agonist: MPLA […]), 1.08 ± 0.12. The IRF reporter in assay [2] (agonist: 3'3'-cGAMP 10 ug/mL) is 0.934 ± 0.044; in assay [2] (agonist: LPS 0.1 ug/mL) it was 1.32 ± 0.11; in assay [2] (agonist: MPLA […]) it was 1.42 ± 0.18. The viability score in assay [3] is 1.01 (active).
`CN1CCCC(n2nc(Cc3ccc(Cl)cc3)c3ccccc3c2=O)CC1.Cl` (stereo unspecified): the NF-kB reporter in assay [1] (setting [4]) was 0.135 ± 0.008; in assay [1] (agonist: LPS 0.1 ug/mL) it was 0.929 ± 0.12; in assay [1] (agonist: MPLA […]), 1.42 ± 0.26. The IRF reporter in assay [2] (agonist: 3'3'-cGAMP 10 ug/mL) turned out to be 1.12 ± 0.14; in assay [2] (agonist: LPS 0.1 ug/mL) it was 1.19 ± 0.22; in assay [2] (agonist: MPLA […]) it was 1.35 ± 0.4. In addition, the viability score in assay [3] is 0.587 (inactive).
`O=c1cc(O)c(Cl)c[nH]1`: the NF-kB reporter was 0.953 ± 0.11 in assay [1] (setting [4]), 0.952 ± 0.15 in assay [1] (agonist: LPS 0.1 ug/mL) and 1 ± 0.052 in assay [1] (agonist: MPLA […]). The results for the IRF reporter in assay [2] (agonist: 3'3'-cGAMP 10 ug/mL), in assay [2] (agonist: LPS 0.1 ug/mL) and in assay [2] (agonist: MPLA […]) were 1.01 ± 0.12, 0.925 ± 0.033 and 0.839 ± 0.13, respectively. In assay [3], the viability score is 0.996 (active).
